# Measured values from PubChem BioAssay.
# Activity calls are given as the source filed them. Unless noted, how the calls were made is not given here.
# Columns and labels:
# [1] = A549 cell viability effects, profiling panel, calcein-AM fluorescence, 48 h, basal (AID 1162); details: higher = more signal; further: test concentration not given here
# [2] = adipocyte viability effects, profiling panel, cell-based, 3T3-L1 adipocytes, calcein-AM fluorescence, 48 h, basal (AID 1163); details: 3T3-L1 adipocytes viability, higher = more signal; further: test concentration not given here
# [3] = HepG2 cell viability effects, profiling panel, calcein-AM fluorescence, 48 h, basal (AID 1164); details: higher = more signal; further: test concentration not given here
# [4] = MM1S cell viability effects, profiling panel, calcein-AM fluorescence, 48 h, basal (AID 1165); details: higher = more signal;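 further: viability of MM1S multiple myeloma cells under basal unstimulated conditions; test concentration not given here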
# [5] = basal RPMI8226 viability, no added stimulus, profiling panel, cell-based, calcein-AM fluorescence, 48 h, PK04 Diversity Set (AID 1166); details: RPMI8226 myeloma viability, higher = more signal;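 further: cells grown under basal conditions without added stimulus; test concentration not given here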
# [6] = basal HepG2 mitochondrial membrane potential changes, profiling panel, cell-based, JC-1 fluorescence, 24 h, 100 nL compound (AID 1167); details: higher = more signal; further: test concentration not given here
# [7] = basal 3T3-L1 adipocyte mitochondrial potential changes, profiling panel, cell-based, JC-1 fluorescence, 3T3-L1 adipocytes, 24 h, 100 nL compound (AID 1168); details: JC-1 mitochondrial fluorescence, higher = more signal, called active from +8 up or from −8 down; further: test concentration not given here
# [8] = basal RPMI8226 mitochondrial membrane potential changes, profiling panel, cell-based, JC-1 fluorescence, 24 h, 100 nL compound (AID 1169); details: RPMI8226 myeloma, JC-1 mitochondrial potential fluorescence, higher = more signal; further: test concentration not given here
# [9] = basal MM1S mitochondrial membrane potential changes, profiling panel, cell-based, JC-1 fluorescence, 24 h, 100 nL compound (AID 1170); details: higher = more signal; further: test concentration not given here
# [10] = A549 lung cancer cell viability effects, profiling panel, resazurin fluorescence, 24 h, PK04 Diversity Set (AID 1171); details: higher = more signal, called active from +8 up or from −8 down; further: test concentration not given here
# [11] = HepG2 liver cancer cell viability effects, profiling panel, resazurin fluorescence, 24 h, PK04 Diversity Set (AID 1172); details: higher = more signal; further: test concentration not given here
# [12] = basal S. cerevisiae growth modulation, no modifier, primary screen, OD600, strain BY4716, 24 h, basal condition (AID 1173); details: OD600, 24 h, higher = more signal, called active from +8 up or from −8 down
# [13] = MM1S myeloma cell viability, profiling panel, resazurin fluorescence, basal, 24 h, PK04 Diversity Set (AID 1174); details: higher = more signal, called active from +8 up or from −8 down;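 further: MM1S multiple myeloma cell line; test concentration not given here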
# [14] = target: Dihydroorotate dehydrogenase (quinone), mitochondrial (Plasmodium falciparum (isolate 3D7)) (UniProt Q08210); test: PfDHODH enzyme inhibitors, primary screen, biochemical, C-terminal His tag, absorbance 600 nm (AID 1175); details: DCIP absorbance 600 nm, higher = more signal, called active from +8 up or from −8 down;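 further: recombinant parasite enzyme with a five histidine tag at its C terminus; test concentration not given here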
# [15] = P. aeruginosa biofilm formation inhibitors, primary screen, strain PAO1, LB-PBS medium, absorbance 600 nm (AID 1176); further: test concentration not given here; details: P. aeruginosa PAO1 growth/biofilm, A600, 12 h; higher = more signal
# [16] = S. cerevisiae RM11-1a growth modifiers, primary screen, strain RM11-1a, OD600, basal, 24 h (AID 1177); details: OD600, 24 h, higher = more signal, called active from +8 up or from −8 down;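 further: cultures grown under basal conditions with no added stressor; test concentration not given here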
# [17] = E. coli acrAB mutant growth effects, primary screen, E. coli filamentation inducers, strain DRC39, OD650, 24 h (AID 1178); details: higher = more signal, called active from +8 up or from −8 down;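 further: growth measured as culture turbidity by optical density at 650 nm; test concentration not given here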
# [18] = E. coli acrAB mutant growth effects, primary screen, E. coli filamentation inducers, strain DRC39, OD650, 48 h (AID 1179);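 further: screen aims at cell division blockers that make cells filament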; details: E. coli DRC39 delta-acrAB growth, higher = more signal, called active from +8 up or from −8 down
# [19] = RPMI8226 myeloma cell viability, profiling panel, resazurin fluorescence, basal, 24 h, PK04 Diversity Set (AID 1180); details: higher = more signal;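 further: RPMI8826 multiple myeloma cell line at 5000 cells per well; test concentration not given here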
# [20] = target: E3 ubiquitin-protein ligase XIAP (Homo sapiens) (UniProt P98170); test: XIAP binders, primary screen, biophysical, small-molecule microarray, fluorescence 635 nm (AID 1181); details: small-molecule microarray binding, higher = more signal;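 further: score merges 667 nm emission and signal to noise over triplicate slides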
# Chain of E3 ubiquitin-protein ligase XIAP (Homo sapiens) (P98170 whole entry, looked up): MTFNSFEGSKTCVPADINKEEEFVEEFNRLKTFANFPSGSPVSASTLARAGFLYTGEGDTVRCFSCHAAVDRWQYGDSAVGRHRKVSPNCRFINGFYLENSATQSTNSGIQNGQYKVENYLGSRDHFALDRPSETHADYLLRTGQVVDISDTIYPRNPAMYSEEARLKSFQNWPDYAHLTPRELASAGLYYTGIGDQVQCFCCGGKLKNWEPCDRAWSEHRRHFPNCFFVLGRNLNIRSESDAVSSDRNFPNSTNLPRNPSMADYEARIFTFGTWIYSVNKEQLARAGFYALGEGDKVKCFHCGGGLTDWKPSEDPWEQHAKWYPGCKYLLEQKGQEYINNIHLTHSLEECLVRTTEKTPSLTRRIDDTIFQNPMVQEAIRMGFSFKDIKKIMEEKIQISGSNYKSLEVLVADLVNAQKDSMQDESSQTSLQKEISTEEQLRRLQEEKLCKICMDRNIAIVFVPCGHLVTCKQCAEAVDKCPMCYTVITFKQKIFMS
# Chain of Dihydroorotate dehydrogenase (quinone), mitochondrial (Plasmodium falciparum (isolate 3D7)) (Q08210 whole entry, looked up): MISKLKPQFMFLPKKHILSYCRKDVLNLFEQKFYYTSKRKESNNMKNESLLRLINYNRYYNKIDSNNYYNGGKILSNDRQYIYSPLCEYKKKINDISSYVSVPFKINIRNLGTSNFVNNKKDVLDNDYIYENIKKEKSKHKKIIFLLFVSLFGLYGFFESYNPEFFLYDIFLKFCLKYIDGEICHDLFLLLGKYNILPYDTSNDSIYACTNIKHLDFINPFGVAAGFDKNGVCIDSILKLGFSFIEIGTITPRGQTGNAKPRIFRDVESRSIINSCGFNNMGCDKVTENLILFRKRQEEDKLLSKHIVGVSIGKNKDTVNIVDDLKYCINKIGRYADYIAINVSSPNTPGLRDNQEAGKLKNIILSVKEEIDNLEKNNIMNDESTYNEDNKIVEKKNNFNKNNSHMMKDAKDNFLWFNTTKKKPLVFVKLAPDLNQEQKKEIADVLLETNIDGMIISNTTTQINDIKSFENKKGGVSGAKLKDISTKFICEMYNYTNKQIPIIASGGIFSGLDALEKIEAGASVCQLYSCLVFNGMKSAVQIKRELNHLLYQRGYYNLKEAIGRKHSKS
Compound,z-score [1],z-score [2],z-score [3],z-score [4],z-score [5],z-score [6],z-score [7],z-score [8],z-score [9],z-score [10],z-score [11],z-score [12],z-score [13],composite z-score [14],z-score [15],z-score [16],z-score [17],z-score [18],z-score [19],composite z-score [20]
Cc1ccc(C(C)CC(O)C2C=CC3C(=O)N(c4ccccc4)C(=O)C3N2Nc2ccc([N+](=O)[O-])cc2)o1 (stereo not given),-0.483,0.0852,0.268,-0.0308,-0.259,-0.414,-2.12 (inactive),-0.0508,-1.54,0.35 (inactive),0.836,0.124 (inactive),-0.171 (inactive),-0.071 (inactive),1.14 (inactive),0.315 (inactive),-0.975 (inactive),0.178 (inactive),0.263,0.152
COc1ccc([Si](C)(C)[C@H]2[C@H](CCO)O[C@@]3(C(=O)N(Cc4ccc(N5C(=O)COc6ccccc65)cc4)c4ccccc43)[C@@H]2C)cc1,-0.525,0.0432,-3.14,-2.36,-4.33,-0.509,1.36 (inactive),-1.07,-2.12,-2.35 (inactive),-1.97,0.573 (inactive),-4.21 (inactive),-0.349 (inactive),3.06 (inactive),3.3 (inactive),0.404 (inactive),-0.288 (inactive),-5.05,0.144
Cc1ccc(S[C@]2(C(=O)NCC(C)C)CC(=O)N(Cc3cc(C(F)(F)F)cc(C(F)(F)F)c3)[C@@H]2c2ccc(CO)cc2I)cc1,-0.431,0.299,-0.588,-3.16,-2.29,-0.523,-0.3 (inactive),-0.39,-1.01,-0.227 (inactive),-0.0295,-3.38 (inactive),-2.99 (inactive),-0.83 (inactive),-0.522 (inactive),-1.19 (inactive),-0.155 (inactive),-0.586 (inactive),-2.27,-0.17
COc1ccc([C@H]2C[C@H]3C(Br)=C[C@@H]2C(=O)[C@]32CO2)cc1,0.321,0.0531,-0.193,-2.75,-1.55,-0.262,0.558 (inactive),-0.556,-0.914,0.217 (inactive),0.158,-6.22 (inactive),-0.0566 (inactive),1.03 (inactive),-0.647 (inactive),0.844 (inactive),1.75 (inactive),0.406 (inactive),0.869,-0.0292
COCCOC(=O)N1C(=O)[C@@]2(c3cc(C#Cc4ccc(OC)cc4)ccc31)[C@H](c1ccc(O)cc1)N1[C@H](c3ccccc3)[C@H](c3ccccc3)OC(=O)[C@H]1[C@@H]2C(=O)NC[C@H](O)c1ccccc1,-0.828,1.44,-0.55,-1,-2.16,-1.99,2.46 (inactive),-0.653,-0.524,0.123 (inactive),-0.372,0.895 (inactive),-0.5 (inactive),1.49 (inactive),0.429 (inactive),0.95 (inactive),0.351 (inactive),-0.206 (inactive),-0.573,-0.296
CCOC(=O)C[C@H]1[C@H](OC(=O)c2cc3ccccc3oc2=O)[C@@H](NC(=O)C2CCCCC2)c2cc(OCCCO)ccc2N1C(=O)c1ccccc1,-0.11,3.15,0.914,0.172,-0.594,1.36,-0.186 (inactive),-0.848,0.739,-0.713 (inactive),-0.687,-0.797 (inactive),0.0797 (inactive),-2.85 (inactive),-0.259 (inactive),-0.403 (inactive),1.65 (inactive),0.612 (inactive),0.285,-0.214
O=C1O[C@@H](c2ccccc2)[C@@H](c2ccccc2)N2[C@@H](c3ccc(OCCO)cc3)[C@]3(C(=O)Nc4ccccc43)[C@@H](C(=O)NC[C@H](O)c3ccccc3)[C@H]12,-0.462,-0.0144,-0.328,-0.38,-0.575,-1.76,-0.872 (inactive),-0.53,-0.226,0.496 (inactive),0.665,1.33 (inactive),0.251 (inactive),-0.854 (inactive),2.44 (inactive),1.84 (inactive),0.0225 (inactive),-0.348 (inactive),-0.0509,-0.117
COCCOC(=O)N1C(=O)[C@@]2(c3cc(C#CCCO)ccc31)[C@H](C(=O)Nc1nc3ccccc3s1)[C@H]1C(=O)O[C@H](c3ccccc3)[C@H](c3ccccc3)N1[C@@H]2c1ccc(OCCO)cc1,-0.324,-0.0713,0.555,-0.315,-0.234,-3.53,0.823 (inactive),-0.371,-1.41,1.24 (inactive),1.04,1.96 (inactive),-0.922 (inactive),-0.944 (inactive),2.84 (inactive),2.33 (inactive),0.348 (inactive),0.215 (inactive),-1.66,0.154
